Test results published in PubChem BioAssay (Tox21).
Records with an inconclusive call do not appear. The source made the active and inactive calls. The call rests on the fitted dose curve; in most records, active means well fitted cell-killing curve with a large enough effect in the repeat runs; inconclusive means weak or mixed curves, or effect the other way; inactive means flat fitted curve, though single readings scatter.

Assay: qHTS assay to identify small molecule antagonists of the estrogen receptor alpha (ER-alpha) signaling pathway using the BG1 cell line in the presence of 0.1 nM 17-beta-estradiol - cell viability counter screen (AID 1259241); further: nearly all actives have a fitted effect of over 40% in size
Conditions: VM7Luc4E2 (BG1) viability, CellTiter-Fluor protease, 22 h, 0.1 nM estradiol agonist added; series mostly up to 92.4 µM; activity change, negative = cytotoxicity: at the top concentration
Description: National Center for Advancing Translational Sciences [NCATS]
NIH Chemical Genomics Center [NCGC]
U.S. Environmental Protection Agency [EPA]
National Institutes of Environmental Health Sciences [NIEHS]
National Toxicology Program [NTP]
U.S. Food and Drug Administration [FDA]
Estrogen receptor (ER), a member of the nuclear hormone receptor plays an important role in development, metabolic homeostasis and reproduction. Two subtypes of ER, ER-alpha and ER-beta, have similar expression patterns with some uniqueness in both types. Endocrine disrupting chemicals (EDCs) and their interactions with steroid hormone receptors like ER causes disruption of normal endocrine function. Therefore, it is important to understand the effect of environmental chemicals in ER signaling pathway. For identifying ER antagonists, VM7Luc4E2 cell line was used to screen against Tox21 compound libraries.
VM7Luc4E2 cell line (provided by Denison MS, University of California) endogenously express full-length ER-alpha and is stably transfected with a plasmid containing four estrogen responsive elements (ERE) upstream of a luciferase reporter gene. The current screening for identification of ER-alpha inhibitors against Tox21 compound libraries used lower concentration (0.1 nM) of 17beta-Estradiol as a stimulator. The cytotoxicity of the Tox21 compound libraries against VM7Luc4E2 cell line was tested by measuring live-cell protease activity using CellTiter-Fluor assay in the same wells.
Tox21 Assay Protocol Summary:
VM7Luc4E2 cells were cultured in phenol red free assay medium containing 10% charcoal stripped FBS for 5 days prior to the assay. The cells were dispensed at 4,000 cells/well in 4 uL of assay medium into white wall/solid-bottom 1536-well plates (Corning Life Sciences, Corning, NY) using a Multidrop Combi (ThermoFisher Scientific, Waltham, MA) dispenser. After the assay plates were incubated at 37C and 5% CO2 for 24 hr, 23 nL of compounds dissolved in DMSO, positive controls or DMSO only was transferred to the assay plates by a Pintool station (Kalypsys, San Diego, CA). The transfer of compounds was followed by the addition of 1 uL of 0.1 nM (final concentration) agonist (17beta-Estradiol)/assay medium using a Flying Reagent Dispenser (FRD, Aurora Discovery, San Diego, CA). The plates were incubated at 37C and 5% CO2 for 22 hr. For cytotoxicity assay, 1 uL of CellTiter-Fluor reagent (Promega Corporation, Madison, WI) was added to each well using the FRD and after 30 min incubation at 37C and 5% CO2, The fluorescence intensity was measured using ViewLux plate reader (PerkinElmer, Shelton, CT).
On the % scale 0 is the no-effect control and ±100 the full control effect.

Row | SMILES | activity change, negative = cytotoxicity
1 | On1nnc2ccccc21 | -3.25% (inactive)
2 | CCCCCCCCC1CCC(=O)O1 (stereo not given) | -4.28% (inactive)
3 | CO[C@@H]1[C@@H](OC(N)=O)[C@@H](O)[C@H](Oc2ccc3c(O)c(NC(=O)c4ccc(O)c(CC=C(C)C)c4)c(=O)oc3c2C)OC1(C)C | -0.169% [at 42.5 µM] (inactive)
4 | COC(=O)CCCCCCCC(=O)OC | -0.124% (inactive)
5 | CCCCC(CC)COCCO (stereo not given) | 4.21% (inactive)
6 | CC(=O)c1ccc2c(c1)Cc1ccccc1-2 | 3.67% (inactive)
7 | CC(=O)CCCCn1c(=O)c2c(ncn2C)n(C)c1=O | 1.92% [at 42.5 µM] (inactive)
8 | Cc1ccccc1C(=O)Nc1ccc(C(=O)N2CCCC(N(C)C)c3ccccc32)cc1 (stereo not given) | -9.17% [at 42.5 µM] (inactive)
9 | O=C(/N=N/C(=O)OCc1ccccc1)OCc1ccccc1 | -2.83% (inactive)
10 | C=Cc1ccccn1 | -2.37% (inactive)
11 | Cc1cccc(OCC(O)CNC(C)(C)C)c1C (stereo not given) | -10.4% [at 42.5 µM] (inactive)
12 | Cc1ccsc1/C=C/C1=NCCCN1C | 1.72% [at 42.5 µM] (inactive)
13 | Cc1cccc(C)c1OCC(C)N (stereo not given) | -12.9% [at 42.5 µM] (inactive)
14 | CC(C)NCC(O)COc1cccc2[nH]ccc12 (stereo not given) | -1.07% [at 42.5 µM] (inactive)
15 | CC(C)CC(C)CC(C)CC(C)COC(=O)c1ccccc1C(=O)OCC(C)CC(C)CC(C)CC(C)C (stereo not given) | 0.839% (inactive)
16 | Cc1cccc2nccnc12 | -2.66% (inactive)
17 | CC(C)C[C@H](NC(=O)CNC(=O)[C@H](Cc1ccc(O)cc1)NC(=O)[C@H](CO)NC(=O)[C@H](Cc1c[nH]c2ccccc12)NC(=O)[C@H](Cc1cnc[nH]1)NC(=O)[C@@H]1CCC(=O)N1)C(=O)N[C@@H](CCCN=C(N)N)C(=O)N1CCC[C@H]1C(=O)NCC(N)=O (stereo in doubt) | 1.97% [at 42.5 µM] (inactive)
18 | CCC(C)NC(N)=O (stereo not given) | 6.32% (inactive)
19 | CC(C)(C)c1nnc(NS(=O)(=O)c2ccc(N)cc2)s1 | -3.18% [at 42.5 µM] (inactive)
20 | COc1cc(N)ccc1C | -7.7% (inactive)

Row | SMILES | activity change, negative = cytotoxicity
21 | O=C(NCCc1c[nH]c2ccccc12)c1cccnc1 | 0.411% [at 42.5 µM] (inactive)
22 | COc1ccc(Br)c(C)c1 | -0.215% (inactive)
23 | CC(=O)Nc1cccc(C)c1 | -14.6% (inactive)
24 | Cc1ccccc1N=O | -5.07% (inactive)
25 | COC(=O)c1ccccc1C(=O)c1ccc(OCCN2CCCCC2)cc1 | -9.32% [at 42.5 µM] (inactive)
26 | C=CC(OCC)OCC | 13.1% (inactive)
27 | CC(=C(CCOC(=O)C(C)C)SSC(CCOC(=O)C(C)C)=C(C)N(C=O)Cc1cnc(C)nc1N)N(C=O)Cc1cnc(C)nc1N | 0.311% [at 42.5 µM] (inactive)
28 | CC(C)CCCC(C)(C)O | 0.508% (inactive)
29 | CCOC(=O)/C=C/c1ccccc1 | -0.156% (inactive)
30 | COc1cc(NS(=O)(=O)c2ccc(N)cc2)nc(OC)n1 | 6.61% [at 42.5 µM] (inactive)
31 | CCCCCCCCCCl | 4.41% (inactive)
32 | NC(CO)C(=O)NNCc1ccc(O)c(O)c1O (stereo not given) | -13.2% [at 42.5 µM] (inactive)
33 | CC(C)=CCOC(=O)c1ccccc1 | -6.39% (inactive)
34 | CCCCCCCC/C=C\CCCCCCCC(=O)OCCCC | -3.36% [at 19 µM] (inactive)
35 | CCCCCOC(=O)CCC | -3.41% (inactive)
36 | C[C@H](N)[C@H](O)c1cccc(O)c1 | 2.45% [at 42.5 µM] (inactive)
37 | CC(=O)N[C@@H](CCC(=O)O)C(=O)O | -1.65% [at 42.5 µM] (inactive)
38 | CCC(C)(CCC(C)C)C(=O)O (stereo not given) | 2.61% (inactive)
39 | CC(=O)OC(C)OC(=O)C(C)c1ccc(-c2ccccc2)c(F)c1 (stereo not given) | 9.38% [at 42.5 µM] (inactive)
40 | O=C(O)Cc1ccc(Cl)cc1Cl | 3.34% (inactive)
